Holding throughout (experiment): MAPPIT interaction score (arbitrary units); higher = stronger binary interaction signal, active = hit call of the paper
One test addresses Cdc5. To be noted: MAPPIT configuration: N-N; pair source set: DPIM.
The next test concerns the target CkIIalpha-i3. To be noted: MAPPIT configuration: N-C; pair source set: screen_3.
The next test addresses Caper. To be noted: MAPPIT configuration: N-N; pair source set: DPIM.
The target of a further test is Caf1-55. To be noted: pair source set: Lit-BM-16.
The target of a further test is Rph. To be noted: MAPPIT configuration: N-C; pair source set: RRS.
The next test has as its target Cdc50. To be noted: MAPPIT configuration: N-N; pair source set: DPIM.
In the next test the target is CanA1. To be noted: MAPPIT configuration: N-N; pair source set: Lit-BS-16.
The target of another test is Cdlc2. To be noted: MAPPIT configuration: N-N; pair source set: Finley_Y2H.
The target in another test is Chd64. To be noted: MAPPIT configuration: N-N; pair source set: RRS.
For another test, the target named is Cda5. To be noted: MAPPIT configuration: N-N; pair source set: Lit-BS-16.

± gives the standard deviation of the averaged measurements.
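Note: HEK293T cells with Epo stimulation, STAT-responsive firefly luciferase reporter, fold induction versus unstimulated cells divided by the larger fold induction of two negative controls lacking either bait or prey.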

B1: LTV1 (protein)
chain: MVKGKKPYIDRKKAVTFHLVHRSQHDPLVTDENAPQRVLLEAAARQQKPKDPEPPTDPAQRQEELKKFGIHFDDDYDYMQHLKKRENDVVWEFMENPNQARKQKVQDSEKPGPAPKLMLPSSVFASEFEESEGMLNKAAPQTLRLDWDPDVVAALDSDCENEELEDDFVIQAMAEGDSDDEEWDDEDGEEQSDMDFDSDDLNEDENEDELMDRLAPLMRERRFDDEEVKSRFTEYSMSSSVIRRNEQLSLLDDRFEKFYATYDDPELGDLALEDIEGNWHQKHPVVMQCFQEFKKKDKGIEYNKEWDRERIEKYRNVVEGEEDPTEELVEYEVDDPKQKKWDCESILSTYSNIYNHPKVIDEPRRSRRSSASTNPAPIQIDPKTGLPTNVLRGGVDGQLTAKALANLADESPAATGPKSLCAKSVLSTLSVLSIRPKDETHEEKKERKRLLKDYRNERRIEKKANTEAFKEEKKRQTHVKINQRTNQQGASIV
As for B1, the MAPPIT interaction score with Cdc5 is 1.03 (inactive).

B2: Timp (protein)
chain: MDLRKHLGLLTLLLVAVFAFYGRPADACSCMPSHPQTHFAQADYVVQLRVLRKSDTIEPGRTTYKVHIKRTYKATSEARRMLRDGRLSTPQDDAMCGINLDLGKVYIVAGRMPTLNICSYYKEYTRMTITERHGFSGGYAKATNCTVTPCFGERCFKGRNYADTCKWSPFGKCETNYSACMPHKVQTVNGVISRCRWRRTQLYRKCMSNP
Turning to B2, the MAPPIT interaction score with CkIIalpha-i3 was 0.0292 (inactive).

B3: Npc2a (protein)
chain: MLRYAVIACAALVVFAGALEFSDCGSKTGKFTRVAIEGCDTTKAECILKRNTTVSFSIDFALAEEATAVKTVVHGKVLGIEMPFPLANPDACVDSGLKCPLEKDESYRYTATLPVLRSYPKVSVLVKWELQDQDGADIICVEIPAKIQ
Take B3: in the test with Caper, the MAPPIT interaction score was -0.361 (inactive).

B4: Caf1-55 (protein)
chain: MVDRSDNAAESFDDAVEERVINEEYKIWKKNTPFLYDLVMTHALEWPSLTAQWLPDVTKQDGKDYSVHRLILGTHTSDEQNHLLIASVQLPSEDAQFDGSHYDNEKGEFGGFGSVCGKIEIEIKINHEGEVNRARYMPQNACVIATKTPSSDVLVFDYTKHPSKPEPSGECQPDLRLRGHQKEGYGLSWNPNLNGYLLSASDDHTICLWDINATPKEHRVIDAKNIFTGHTAVVEDVAWHLLHESLFGSVADDQKLMIWDTRNNNTSKPSHTVDAHTAEVNCLSFNPYSEFILATGSADKTVALWDLRNLKLKLHSFESHKDEIFQVQWSPHNETILASSGTDRRLHVWDLSKIGEEQSTEDAEDGPPELLFIHGGHTAKISDFSWNPNEPWIICSVSEDNIMQVWQMAENVYNDEEPEIPASELETNTA
In the case of B4, the results for the MAPPIT interaction score with Caf1-55 (MAPPIT configuration: N-C), with Caf1-55 (MAPPIT configuration: N-N) and with Rph were 2.19 (inactive), 1.84 ± 0.68 and 2.27 (inactive), respectively.

B5: CaBP1 (protein)
chain: MRQLASILLLAFVVGSVSAFYSPSDGVVELTPSNFDREVLKDDAIWVVEFYAPWCGHCQSLVPEYKKLAKALKGVVKVGSVNADADSTLSGQFGVRGFPTIKIFGANKKSPTDYNGQRTAKAIAEAALAEVKKKVQGVLGGGGGSSSGGSGSSSGDDVIELTEDNFDKLVLNSDDIWLVEFFAPWCGHCKNLAPEWAKAAKELKGKVKLGALDATAHQSKAAEYNVRGYPTIKFFPAGSKRASDAQEYDGGRTASDIVSWASDKHVANVPAPELIEIINESTFETACEGKPLCVVSVLPHILDCDAKCRNKFLDTLRTLGEKFKQKQWGWAWAEGGQQLALEESLEVGGFGYPAMAVVNFKKMKFSVLKGSFSKDGINEFLRDISYGRGHTAPVRGAKKPAIVSVDPWDGKDGQLPTEEDIDLSDIDLDKDEL
Take B5: the MAPPIT interaction score with Cdc50 was 0.0074 (inactive).

B6: CanB (protein)
chain: MGNETSLPMDMCSNFDADEIRRLGKRFRKLDLDNSGALSIDEFMSLPELQQNPLVQRVIDIFDADGNGEVDFKEFIQGVSQFSVRGDKLSKLRFAFRIYDMDNDGYISNGELFQVLKMMVGNNLKDTQLQQIVDKTICFADKDEDGKISFDEFCSVVGNTDIHKKMVVDV
As for B6, the MAPPIT interaction score with CanA1 was -0.226 (inactive).

B7: Acp62F (protein)
chain: MTDMWSLKICACLGLLLLFKPIDSMGWQGPKVDCTANGTQTECPVACPETCEYSGNGPCVKMCGAPCVCKPGYVINERIPACVLRSDCPKDVVRKEDMLLGVSNFKCFSRNYNCS
Consider B7, for which the MAPPIT interaction score in the test with Cdlc2 is 2.6 (inactive).

B8: GstS1 (protein)
chain: MADEAQAPPAEGAPPAEGEAPPPAEGAEGAVEGGEAAPPAEPAEPIKHSYTLFYFNVKALAEPLRYLFAYGNQEYEDVRVTRDEWPALKPTMPMGQMPVLEVDGKRVHQSISMARFLAKTVGLCGATPWEDLQIDIVVDTINDFRLKIAVVSYEPEDEIKEKKLVTLNAEVIPFYLEKLEQTVKDNDGHLALGKLTWADVYFAGITDYMNYMVKRDLLEPYPALRGVVDAVNALEPIKAWIEKRPVTEV
As for B8, the MAPPIT interaction score in the test with Chd64 is 0.058 (inactive).

B9: Cp36 (protein)
chain: MQLGLWFGILAIAATPLVSANYGPAGGHGHGHGHGQYLSGPNAGLEEYVNVASGGNQQAANQIASQAEIQPTPEEARRLGRVQAQLQALNADPNYQKLKNSEDIAESLAETNLASNIRQGKIKVVSPQFVDQHLFRSLLVPSGHNNHQVIATQPLPPIIVHQPGAPPAHVNSGPPTVVRGNPVIYKIKPSVIYQQEVINKVPTPLSLNPVYVKVYKPGKKIEAPLAPVVAPVYSQPREYSQPQGYGSAGAASSAAGAASSADGNAYGNEAPLYNSPAPYGQPNY
On to B9, for which, in the test with Cda5, the MAPPIT interaction score was 0.061 (inactive).

For the origin of these results see the supplement of paper PMC10105736.
